# Rows were chosen to be rich in hits. Some 21% of all compounds tested hit in one or more screens of this group.
# HCMV antiviral: human cytomegalovirus inhibition; HFF cells, HCMV-luciferase reporter, 72 h; stronger effect = lower value; activity change, negative = inhibition, % at 57.5 µM; 410,000 tested, 4.5% active; in the data active = activity change below about -60%; inconclusive = no clear call, values can overlap the other calls; inactive = above about -39%; also: % is scaled to controls: 0 for no effect and ±100 for the full control effect
#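 Inhibition of viral replication was scored as loss of reporter luminescence in HFFs infected with HCMV-luciferase (MOI 1 PFU/cell) for 72 h; compounds tested at 2 doses, normalized to buffer and Salinomycin controls.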
# HCV inh: HCV inhibition. Huh7.5.1 HCVcc-Cre infection, luciferase reporter, 44 h. Potency, µM (highest dose often 41.8 µM), for the others: top-dose activity change, negative = inhibition, most hits filed as inhibitors. 340,000 tested, 3.4% active; also: potency is read from the fitted curve at half-maximal effect; % is scaled to controls: 0 for no effect and ±100 for the full control effect
#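 Infectious HCV cell culture screen: compound-treated cells (1,000/well, pre-plated 4 h) are infected with HCVcc-Cre at roughly 0.5 moi and grown 44 h. Infection is quantified by luciferase signal after 15 min substrate incubation at room temperature.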
# Shiga toxin inh: blocks Shiga toxin action in Vero cells; Vero cells, Shiga toxin protein synthesis inhibition reporter; inhibition, % at 38.7 µM; 290,000 tested, 9.2% active; in the data active = inhibition mostly above about 28%, no sharp cut-off; inactive = mostly below about 43%; also: 0% is about no effect
# Pf growth 48h: inhibits P. falciparum growth in the first generation, 48 h; 310,000 tested, 5.9% active; AID 504832; Potency, µM (top dose mostly 28.7 µM), inactives show at the top dose activity change, negative = inhibition, actives largely listed as inhibitors; P. falciparum luciferase growth in erythrocytes, 48 h; also: potency is read from the fitted curve at half-maximal effect; % is scaled to controls: 0 for no effect and ±100 for the full control effect
#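 Luciferase-expressing P. falciparum in infected erythrocytes (2% hematocrit, 0.1% parasitemia final) in RPMI 1640/0.5% Albumax were exposed to compound for 48 hours at 37 C, 5% CO2; growth read as luminescence.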
# CHX counter: counter-screen for Shiga toxin inhibitors: cycloheximide protein synthesis inhibition | cell reporter, cycloheximide protein synthesis inhibition counterscreen | max response, % | 300,000 tested, 12% active; in the data active = max response mostly above about 13%, no sharp cut-off; inactive = mostly below about 14%; also: read at 38.3 µM for the half of the compounds with a filed dose; 0% is about no effect
# Pf growth 96h: inhibits malaria parasite growth, 96 h; P. falciparum luciferase reporter growth, 96 h; Potency, µM (top dose mostly 28.7 µM), for inactives: top-dose activity change, negative = inhibition, usual class: inhibitors; 320,000 tested, 6.9% active; AID 504834; also: potency is read from the fitted curve at half-maximal effect; % is scaled to controls: 0 for no effect and ±100 for the full control effect
#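 P. falciparum expressing integrated firefly luciferase, in erythrocytes at 2% hematocrit, 0.05% parasitemia, incubated with compounds 96 h at 37 C, 5% CO2. Growth inhibition read as loss of luminescence; two-generation exposure targets delayed-death apicoplast inhibitors.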
# * marks the source's active call; other numbers are inactive results; ? = inconclusive; . = no result shown; ! = not active in a repeat; [ ] = remark or other dose. Unless noted, calls follow the shape of the dose curve; as a rule, active = well fitted inhibition curve with a large enough effect; inconclusive = small, poorly fitted or top-dose-only effect, or another doubt; inactive = no such curve, though single readings can be large or run the other way.
SMILES,HCMV antiviral,HCV inh,Shiga toxin inh,Pf growth 48h,CHX counter,Pf growth 96h
CC(C)c1ccc(Nc2ncc3c(n2)CCN(C(=O)Nc2ccc(F)c(Cl)c2)C3)cc1,-75*,.,.,.,.,.
CCc1ccc(NC(=O)c2sc3nc(C)c(Cl)c(C)c3c2NC(=O)c2ccccc2OC)cc1,-10,.,.,.,.,.
O=C(c1cccnc1Cl)N1CCOCC1,25,14%,-6,5%,-5,32%
Cc1ccc(NC(=O)CCN2CCOCC2)cc1C,10,13%,-4,19%,-5,0.93µM*
COc1ccc(CNC(=O)CCC2N=C3c4ccccc4N=C(SCc4ccc(F)cc4)N3C2=O)cc1 (stereo not drawn),17,.,.,.,.,.
CCCCCCCCCCCCN1[C@@H](CC(=O)O)c2cc(F)ccc2S1(=O)=O,-2,23%,.,.,.,.
Cc1noc(C(=O)Nc2cccc(Cl)c2)c1Cl,52,-11%,60*,109%,33*,9.3µM*
CC1=CC(=O)N(c2cccc(C(F)(F)F)c2)C1c1ccc(Cl)cc1 (stereo not drawn),-25,?,9,8.3µM*,-5,?
COc1cc2nc(N3CCNCC3)nc(N)c2cc1OC,?,22µM*,9,?,-1,.
COc1ccccc1/C=C/C=N/NC(=O)c1ccncc1,0,4%,13,0%,6,39%
O=C(Nc1nnc(SCC(=O)N2CCOCC2)s1)c1ccccc1,105,12%,13,68%,22*,98%
Cc1ccsc1C(=O)N1CCN(C(=O)c2ccco2)CC1,-7,13%,.,-8%,.,-16%
CC(NC(=O)c1ccc(NS(C)(=O)=O)cc1)c1ccccc1 (stereo not drawn),9,15%,-13,11%,-1,.
COCc1ccc(CN2CCCC(C(=O)Nc3ccc(-c4cccc(OC)c4)cc3)C2)o1 (stereo not drawn),?,10µM*,10,?,13,7%
O=C(CCC1CCCN(C(=O)c2ccsc2)C1)N1CCN(c2ccccn2)CC1 (stereo not drawn),-1,0%,-9,?,-2,?
COc1cc(C=O)ccc1OCc1ccncc1,.,4%,-4,-7%,-2,?
Cc1cc(C)c[n+](C(C)C(=O)c2ccc(Cl)cc2)c1 (stereo not drawn),41,9%,-6,?,1,?
CCC(=O)Nc1ccc2c(c1)N(C(C)=O)c1ccccc1CC2,32,21%,-3,0%,-2,?
c1cc2c3c(cccc3c1)C(N1CCCCCC1)=N2,79,-1%,25,-6%,16,1%[5.75 µM]
CC(C)(C)Cc1nnc(NC(=O)CSc2ccccc2)s1,78,6%,14,14%,13*,?
Cc1cc(OCCn2cc(C(=O)c3cccs3)c3ccccc32)ccc1Cl,-11,.,.,.,.,.
CCCc1cc(C(=O)Nc2ccc(F)c(Cl)c2)no1,16,-16%,94*,152%,31*,-3%
O=[N+]([O-])c1ccc(Sc2ccccc2)nc1,?,17%,10,-1%,-2,-110%
CC(C)c1ccc(Nc2cc3c(cn2)cc(-c2ccccc2)n3C)cc1,-21,.,.,.,.,.
Cc1ccc(NC(=O)CCS(=O)(=O)c2cc3[nH]c(=O)c(=O)[nH]c3cc2C)cc1,?,10%,-9,6%,9,4.1µM*
SMILES,HCMV antiviral,HCV inh,Shiga toxin inh,Pf growth 48h,CHX counter,Pf growth 96h
CCOc1ccccc1N(CC(=O)O)S(=O)(=O)c1ccccc1,23,8%,-9,16%,-1,.
CCCCC(=O)OCC(=O)c1ccc(OCC)cc1,10,1%,22*,19%,58*,?
O=C(Nc1ccc(Oc2ccc(C(F)(F)F)cn2)c(Cl)c1)C1CC1,-24,?,11,?,5,12µM*
CCOc1ccc(C2C(C(=O)Nc3ccc(OC)cc3)=C(C)Nc3nc(CCCO)nn32)cc1 (stereo not drawn),24,.,.,.,.,.
Cc1c(C)n(Cc2ccc(F)cc2)c2ccc(C(=O)Nc3ccc(Cl)cc3)cc12,0,.,.,.,.,.
COc1ncc(C2=CC(=O)CC(C)(C)C2)cn1,-5,11%,.,22%,.,61%
